This passage reports double positive events and percent response (vesicle binding) results from PubChem BioAssay AID2810 (NMMLSC, 2010).

The assay in a line: modulators of CD8 T cell-vesicle binding, confirmation, cherry-picked primary hits, two concentrations (AID 2810).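 On percent response (vesicle binding): ratio of mean FL2 vesicle stain of CD8+ cells to that row's control.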 The conditions noted are these: 2C CD8+ T cell-vesicle binding, flow cytometry; for double positive events: CD8+/vesicle+ events. A general note: A flow cytometer gives signals particle by particle.
The mark [1] stands for this setting: at 15.4 µM, stronger effect = lower value.

In all, about 1,200 compounds went through this assay and about 65 (5%) were called active.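 How the source made its calls: active means at either tested dose, response and 90th-percentile vesicle-stain brightness of CD8 cells under set limits and under 9% cells vesicle-bound; inactive means the rest.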 The list comes from a sample in which actives are over-represented; it also holds similar structures and randomly drawn compounds.

Regarding `COc1ccccc1-c1nnc(NC(=O)c2ccc(S(=O)(=O)N3CCOCC3)cc2)o1`, the double positive events came out at 7% (at 7.7 µM) and 8.1% under setting [1]. The percent response (vesicle binding) runs as follows: under setting [1], 284% (inactive); (response, at 7.7 µM) 264%.

Take `COc1ccccc1CNC(=O)c1ccc(N(C)S(=O)(=O)c2ccc(C)cc2)cc1`: the double positive events reads like this: (at 7.7 µM) 17.5%; under setting [1], 5.4%. Besides, the percent response (vesicle binding) by setting is: under setting [1], 41.2% (active); (response, at 7.7 µM) 152%.

Consider `C/C(=N\Nc1nc2ccccc2[nH]1)c1cc2ccccc2o1`, for which the double positive events was 14.4% (at 7.7 µM) and 31.4% under setting [1]. In addition, the percent response (vesicle binding) runs as follows: under setting [1], 271% (inactive); (response, at 7.7 µM) 266%.

On to `Cc1ccc(C(=O)NC2CCCc3c2cnn3-c2ccc(F)cc2F)cn1` (stereo unspecified), for which the double positive events (at 7.7 µM) came out at 33.7% and the double positive events under setting [1] is 15%. Also, the percent response (vesicle binding) is, setting by setting: under setting [1], 329% (inactive); (response, at 7.7 µM) 658%.

Regarding `O=C(Nn1cnc2ccccc2c1=O)C1CCCCC1`, the double positive events is, setting by setting: (at 7.7 µM) 29.6%; under setting [1], 14.2%. In addition, the percent response (vesicle binding) is, setting by setting: under setting [1], 212% (inactive); (response, at 7.7 µM) 255%.

Regarding `CCN1CCN(c2ccc(NC(=O)c3cc4ccccc4cc3OC)cc2C)CC1`, the double positive events by setting is: (at 7.7 µM) 21.2%; under setting [1], 1.8%. The percent response (vesicle binding) reads like this: under setting [1], 55.9% (active); (response, at 7.7 µM) 373%.

In turn, `Cc1ccc(NC(=O)C2c3ccccc3Oc3ccccc32)c(C)c1` returned a double positive events (at 7.7 µM) of 12.5% and a double positive events under setting [1] of 28.2%. In addition, the percent response (vesicle binding) reads like this: under setting [1], 175% (inactive); (response, at 7.7 µM) 230%.

As for `COc1ccc(NC(=O)Nc2c(O)ccc3ccccc23)cc1`, the double positive events runs as follows: (at 7.7 µM) 5.2%; under setting [1], 17.7%. Besides, the percent response (vesicle binding) runs as follows: under setting [1], 132% (inactive); (response, at 7.7 µM) 173%.

`CC(OC(=O)c1ccc2c(c1)C(=O)N(Cc1ccncc1)C2=O)C(=O)Nc1cccc(Cl)c1Cl` (stereo unspecified) gave a double positive events (at 7.7 µM) of 16.7% and a double positive events under setting [1] of 30.5%. The percent response (vesicle binding) under setting [1] was 343% (inactive) and the percent response (vesicle binding) (response, at 7.7 µM) turned out to be 266%.

In turn, `CCCN(Cc1ccc(N(C)C)cc1)CC1CC1` yielded a double positive events (at 7.7 µM) of 16.6% and a double positive events under setting [1] of 22.1%. Further, the percent response (vesicle binding) by setting is: under setting [1], 413% (inactive); (response, at 7.7 µM) 436%.

Regarding `CCCc1nnc(NC(=O)c2ccc(S(=O)(=O)N(C)c3ccccc3OC)cc2)s1`, the double positive events (at 7.7 µM) stood at 14.9% and the double positive events under setting [1] is 6%. Moreover, the percent response (vesicle binding) is, setting by setting: under setting [1], 35.7% (active); (response, at 7.7 µM) 216%.

Take `NC(=O)NC(=O)COC(=O)CN1C(=O)C2CCCCC2C1=O` (stereo unspecified): the double positive events reads like this: (at 7.7 µM) 15.9%; under setting [1], 33.3%. For the same molecule, the percent response (vesicle binding) runs as follows: under setting [1], 345% (inactive); (response, at 7.7 µM) 151%.

With `COc1cccc(NC(=O)Nc2ccc3nc(C)c(C)nc3c2)c1`, the double positive events is 9.8% (at 7.7 µM) and 8.7% under setting [1]. Further, the percent response (vesicle binding) was 103% (inactive) under setting [1] and 154% (response, at 7.7 µM).

For `CCC(C)c1ccc(NC(=O)NCc2cccnc2)cc1` (stereo unspecified), the double positive events by setting is: (at 7.7 µM) 8.6%; under setting [1], 27.9%. In addition, the percent response (vesicle binding) is, setting by setting: under setting [1], 260% (inactive); (response, at 7.7 µM) 356%.

For `C/C(=N\NC(=O)c1ccc(Br)o1)c1cc2c(cc1NC(=O)CCC(=O)O)OCO2`, the double positive events reads like this: (at 7.7 µM) 36.2%; under setting [1], 13.6%. The percent response (vesicle binding) is 208% (inactive) under setting [1] and 305% (response, at 7.7 µM).

On to `O=C(NNC(=S)NC(=O)c1ccco1)c1ccc(F)cc1`, for which the double positive events came to 7.1% (at 7.7 µM) and 18.1% under setting [1]. For the same molecule, the percent response (vesicle binding) runs as follows: under setting [1], 196% (inactive); (response, at 7.7 µM) 291%.

For `COc1ccc(CNC(=O)COC(=O)CCN2C(=O)C3CC=CCC3C2=O)cc1OC` (stereo unspecified), the double positive events is, setting by setting: (at 7.7 µM) 41.8%; under setting [1], 29.1%. Moreover, the percent response (vesicle binding) runs as follows: under setting [1], 307% (inactive); (response, at 7.7 µM) 239%.

For the molecule `Cc1ccc(-n2ncc3c(N4CCCC(C)C4)ncnc32)c(C)c1` (stereo unspecified), the double positive events (at 7.7 µM) worked out at 15.4% and the double positive events under setting [1] is 13.3%. Further, the percent response (vesicle binding) reads like this: under setting [1], 312% (inactive); (response, at 7.7 µM) 283%.

`CC(=O)COc1ccc2c(-c3ccccc3)cc(=O)oc2c1`: the double positive events runs as follows: (at 7.7 µM) 10.8%; under setting [1], 8.7%. Further, the percent response (vesicle binding) is, setting by setting: under setting [1], 123% (inactive); (response, at 7.7 µM) 165%.

In the case of `COc1ccc(NCC(O)Cn2c(C)c(C)c3ccccc32)cc1` (stereo unspecified), the double positive events is, setting by setting: (at 7.7 µM) 11.5%; under setting [1], 16.3%. Also, the percent response (vesicle binding) is, setting by setting: under setting [1], 63.6% (inactive); (response, at 7.7 µM) 101%.

Take `COc1ccc([N+](=O)[O-])cc1NC(=O)C(C)Sc1nc(-c2ccccc2)cs1` (stereo unspecified): the double positive events reads like this: (at 7.7 µM) 11.7%; under setting [1], 22.6%. Besides, the percent response (vesicle binding) is, setting by setting: under setting [1], 114% (inactive); (response, at 7.7 µM) 121%.

For the molecule `Cc1cccc(NS(=O)(=O)c2ccc(Oc3ccccc3)cc2)n1`, the double positive events runs as follows: (at 7.7 µM) 19.3%; under setting [1], 10.1%. The percent response (vesicle binding) is, setting by setting: under setting [1], 148% (inactive); (response, at 7.7 µM) 86.6%.

Take `COc1cc2ccccc2cc1C(=O)NC1CCCCC1`: the double positive events came out at 11.7% (at 7.7 µM) and 19% under setting [1]. The percent response (vesicle binding) under setting [1] was 121% (inactive) and the percent response (vesicle binding) (response, at 7.7 µM) came to 368%.

For `CCOC(=O)C1CCCN(c2cc(=O)n(-c3ccccc3Cl)c(=O)[nH]2)C1` (stereo unspecified), the double positive events by setting is: (at 7.7 µM) 10.2%; under setting [1], 2.3%. Further, the percent response (vesicle binding) under setting [1] is 18.2% (active) and the percent response (vesicle binding) (response, at 7.7 µM) stood at 131%.

As for `Cn1c(SCC(=O)Nc2ccc3cn[nH]c3c2)nnc1-c1cccs1`, the double positive events by setting is: (at 7.7 µM) 12.5%; under setting [1], 17.2%. In addition, the percent response (vesicle binding) runs as follows: under setting [1], 146% (inactive); (response, at 7.7 µM) 160%.

In the case of `Cc1ccc(CSc2ccc(S(=O)(=O)N3CCCC3)cn2)cc1`, the double positive events reads like this: (at 7.7 µM) 8.3%; under setting [1], 18%. Further, the percent response (vesicle binding) reads like this: under setting [1], 92.4% (inactive); (response, at 7.7 µM) 237%.

`CCc1ccc(NC(=S)N(CCCN2CCOCC2)Cc2ccccn2)cc1`: the double positive events is 22.2% (at 7.7 µM) and 40% under setting [1]. Moreover, the percent response (vesicle binding) under setting [1] is 339% (inactive) and the percent response (vesicle binding) (response, at 7.7 µM) was found to be 168%.

In the case of `CCn1c(SCC(=O)NCC2CCCO2)nnc1-c1c[nH]c2ccccc12` (stereo unspecified), the double positive events is 14.2% (at 7.7 µM) and 13.6% under setting [1]. Further, the percent response (vesicle binding) reads like this: under setting [1], 286% (inactive); (response, at 7.7 µM) 430%.

In the case of `CC(C)[C@H]1C(=O)Nc2ccccc2N1C(=O)N[C@@H](Cc1ccccc1)C(=O)N[C@@H](Cc1ccccc1)C(=O)O`, the double positive events runs as follows: (at 7.7 µM) 36.3%; under setting [1], 8.9%. The percent response (vesicle binding) is 55.5% (active) under setting [1] and 394% (response, at 7.7 µM).

As to `O=C1c2cccc3c2[C@H](CCC3)CN1[C@@H]1CN2CCC1CC2`, the double positive events by setting is: (at 7.7 µM) 19.9%; under setting [1], 28.1%. In addition, the percent response (vesicle binding) was 727% (inactive) under setting [1] and 238% (response, at 7.7 µM).

For the molecule `Cc1c(C(=O)NCCSCc2c(F)cccc2Cl)cnn1-c1ccc(Cl)cc1`, the double positive events is 19.9% (at 7.7 µM) and 1.6% under setting [1]. Moreover, the percent response (vesicle binding) was 26.4% (active) under setting [1] and 229% (response, at 7.7 µM).

Regarding `CCOC(=O)CSc1nnc(-c2ccc(Cl)cc2Cl)o1`, the double positive events was 16.3% (at 7.7 µM) and 10.1% under setting [1]. The percent response (vesicle binding) is 118% (inactive) under setting [1] and 276% (response, at 7.7 µM).

For the molecule `O=C(CCc1ccccc1)N1CCN(CCO)CC1`, the double positive events reads like this: (at 7.7 µM) 35.8%; under setting [1], 14.4%. Besides, the percent response (vesicle binding) runs as follows: under setting [1], 151% (inactive); (response, at 7.7 µM) 239%.

Regarding `O=C(NCC1CCCO1)C(=O)NCC(c1ccco1)N1CCN(c2ccc(F)cc2)CC1` (stereo unspecified), the double positive events (at 7.7 µM) was found to be 35.6% and the double positive events under setting [1] is 10.4%. Moreover, the percent response (vesicle binding) was 199% (inactive) under setting [1] and 266% (response, at 7.7 µM).
